The campaign covered roughly 310,000 compounds. About 14,000 (4.5%) showed an effect of 50% or more. Effects have a minus sign here. Many of the other results were omitted from the sample, so strong results are more common in it than they were.
Target: human ether-à-go-go-related gene (hERG) potassium channel (human, UniProt Q12809)
Test: primary screen, population patch clamp on CHO cells stably expressing hERG; higher = less effect of the substance
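Also: peak tail current of the secondary pulse compared with the same well before compound.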

Sequence of human ether-à-go-go-related gene (hERG) potassium channel (Q12809 whole entry, looked up): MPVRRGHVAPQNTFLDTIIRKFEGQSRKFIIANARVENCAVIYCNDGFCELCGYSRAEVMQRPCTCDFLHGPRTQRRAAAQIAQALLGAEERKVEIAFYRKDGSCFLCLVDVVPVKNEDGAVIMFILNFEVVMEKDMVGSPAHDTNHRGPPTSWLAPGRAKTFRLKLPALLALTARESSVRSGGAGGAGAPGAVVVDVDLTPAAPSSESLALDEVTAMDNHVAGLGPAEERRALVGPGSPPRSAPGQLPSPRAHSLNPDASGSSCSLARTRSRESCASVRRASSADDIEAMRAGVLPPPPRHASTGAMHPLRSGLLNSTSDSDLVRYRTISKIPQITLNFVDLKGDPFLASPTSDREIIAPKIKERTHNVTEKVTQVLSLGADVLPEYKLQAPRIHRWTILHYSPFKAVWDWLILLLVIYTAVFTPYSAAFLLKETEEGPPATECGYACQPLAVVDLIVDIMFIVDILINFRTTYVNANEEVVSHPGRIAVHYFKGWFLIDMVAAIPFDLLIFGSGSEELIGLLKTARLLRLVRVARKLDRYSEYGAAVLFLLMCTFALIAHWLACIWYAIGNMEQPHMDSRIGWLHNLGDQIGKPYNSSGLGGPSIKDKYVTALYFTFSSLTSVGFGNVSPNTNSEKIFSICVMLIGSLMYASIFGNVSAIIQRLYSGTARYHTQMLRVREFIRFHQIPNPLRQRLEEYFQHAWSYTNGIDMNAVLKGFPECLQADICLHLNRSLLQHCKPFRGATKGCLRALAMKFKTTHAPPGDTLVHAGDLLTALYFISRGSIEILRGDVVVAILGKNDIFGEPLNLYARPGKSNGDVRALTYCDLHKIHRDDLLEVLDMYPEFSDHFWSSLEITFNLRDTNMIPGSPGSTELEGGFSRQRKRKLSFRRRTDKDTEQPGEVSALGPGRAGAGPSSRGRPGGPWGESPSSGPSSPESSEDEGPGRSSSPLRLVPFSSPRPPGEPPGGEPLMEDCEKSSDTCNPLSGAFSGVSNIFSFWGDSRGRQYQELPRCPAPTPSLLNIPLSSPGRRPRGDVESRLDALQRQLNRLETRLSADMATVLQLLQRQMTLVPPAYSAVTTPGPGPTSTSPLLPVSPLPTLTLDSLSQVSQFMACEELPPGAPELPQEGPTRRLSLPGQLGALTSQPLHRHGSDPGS

| Compound | hERG current change (%, negative = inhibition) at 10uM [%] |
| --- | --- |
| COc1cccc(/C=N/NC(=O)CNC(=O)c2ccc3c(c2)OCCO3)c1O | -0.701 |
| CC1CCN(S(=O)(=O)c2ccc3c(c2)N(CC(=O)NCCCN2CC(C)CC(C)C2)C(=O)CS3)CC1 (stereo not drawn) | -66.2 |
| COc1ccc(C(=O)C2CCCN(Cc3cccn3-c3cccnc3)C2)cc1OC (stereo not drawn) | -62.9 |
| Cc1cc(C)n(Cc2ccc(C(=O)O)o2)n1 | 11.5 |
| Cc1ccccc1Nc1ncnc2c1cnn2C | 4.92 |
| Nc1nc(CN2CCN(c3cccc(Cl)c3)CC2)nc(N2CCCc3ccccc32)n1 | -6.96 |
| COc1ccc(OC)c(-c2nc(C(=O)NCC3CCCO3)cc3c2[nH]c2ccccc23)c1 (stereo not drawn) | -59.1 |
| Cc1ncc(C(=O)O)c(C(=O)O)c1N | 13.4 |
| Cc1cccc(-c2cccc(NC(=O)C3CCCN(C(=O)c4ocnc4C)C3)c2)c1 (stereo not drawn) | -53 |
| O=S(=O)(NCCCCCNS(=O)(=O)c1ccccc1)c1ccccc1 | -2.98 |
| Cc1cccn2c(=O)c(/C=C(\C#N)C(=O)NCc3ccco3)c(N3CCC(C(N)=O)CC3)nc12 | -43 |
| O=C(NNC(=O)C1CC=CCC1)c1ccccc1O (stereo not drawn) | -4.58 |
| Fc1ccc(C2c3cccn3CCN2C(=S)Nc2cccc(Br)c2)cc1 (stereo not drawn) | 19.4 |
| Cc1ccc(S(=O)(=O)N2CCN(C(=O)c3ccco3)CC2)cc1C | -4.01 |
| Cc1cc(NCc2ccccc2)nc2ccccc12 | -50.9 |
| CN1CCN(C(=O)/C(=C\c2ccccc2)c2ccccc2)CC1 | -59.9 |
| O=C(OCCC1Oc2cccnc2NC1=O)c1ccc(F)cc1 (stereo not drawn) | 12.6 |
| COC(=O)c1[nH]c2cc(OC)ccc2c1NC(=O)CCN1CCCCC1 | -20.5 |
| N=c1c(S(=O)(=O)c2ccccc2)cc2c(=O)n3ccccc3nc2n1CCCN1CCOCC1 | -65.9 |
| COc1cc(NC(=O)CCc2nnc3ccc(N4CCN(c5cccc(OC)c5)CC4)nn23)cc(OC)c1 | 7.07 |
| CC(NC(=O)COC(=O)Cc1ccsc1)C1CC2CCC1C2 (stereo not drawn) | -12.1 |

| Compound | hERG current change (%, negative = inhibition) at 10uM [%] |
| --- | --- |
| O=S(=O)(NCc1cn2ccsc2n1)c1cccs1 | 15.6 |
| CCN(C(=O)COC(=O)c1ccc2[nH]c3c(c2c1)CCCC3)C1CCS(=O)(=O)C1 (stereo not drawn) | -8.35 |
| O=C(Nc1ccccc1N1CCCC1)c1ccc(Cl)c(S(=O)(=O)N2CCOCC2)c1 | -41.4 |
| Cc1ccc(S(=O)(=O)N2CCOC23CCN(C(=O)c2ccc(Cl)cc2Cl)CC3)cc1 | -48.1 |
| O=C(CC(Sc1n[nH]c(-c2ccccc2)n1)c1ccccc1)NCc1ccccc1 (stereo not drawn) | -16 |
| O=C(CN1CCCCCCC1)N/N=C/c1ccccc1F | -35.6 |
| COC(=O)C1CN(C(=O)COc2ccc(Cl)cc2Cl)c2ccccc2O1 (stereo not drawn) | -2.51 |
| N#Cc1c(-c2ccccc2)nc(-c2ccccc2)[nH]c1=O | 13.4 |
| c1ccc(N2CCN(c3ncnc4scc(-c5cccs5)c34)CC2)cc1 | 9.87 |
| Cc1ccc2c(c1)C1CN(C)CCC1N2C(=O)Nc1cccc(Cl)c1 (stereo not drawn) | -51.1 |
| Cc1ccc(OCc2nnc(SCC(=O)c3ccccc3)n2-c2ccccc2)cc1 | 1.75 |
| Cc1ccc(C)c(OC2=NS(=O)(=O)c3ccccc32)c1 | 23.2 |
| COc1ccc(-n2c(=O)c3ccccc3n(CC(=O)NCC3CCCO3)c2=O)cc1 (stereo not drawn) | 13.4 |
| CCOC(=O)Cc1csc(NC(=O)c2ccc(S(=O)(=O)N3CCOCC3)cc2)n1 | -2.52 |
| COc1ccc(NC(=O)C(=O)N/N=C/c2cccnc2)c(OC)c1 | 21.3 |
| O=C(Nc1ccc(Oc2cccnc2)cc1)C1CCN(Cc2ccccc2)CC1 | -75.1 |
| COc1cccc(CN(C)C(=O)c2cccnc2SC)c1OC | 9.74 |
| COc1ccc(C(=O)Nc2ccnn2C2CCN(C(C)CSC)CC2)cc1 (stereo not drawn) | 1.28 |
| CC1CC(C)CN(C(=O)CNS(=O)(=O)c2ccc(Br)s2)C1 (stereo not drawn) | -1.92 |
| Cc1ccc2c(c1)NC(=O)C(CC(=O)NCCCN1CCCC1=O)O2 (stereo not drawn) | 16.5 |
| COc1ccc(NC(C)=O)cc1NC(=O)CN1CCN(C(=O)c2ccco2)CC1 | 13.9 |

| Compound | hERG current change (%, negative = inhibition) at 10uM [%] |
| --- | --- |
| CC1(C)Cc2ccccc2-c2nnc(SCC(=O)Nc3ccc4c(c3)OCO4)n21 | -63.2 |
| CCOc1ccc(NC(=O)CCSc2ccc(C)cc2)cc1 | 8.63 |
| CCCCc1cc(=O)oc2cc(OCC(=O)NCCN3CCOCC3)c(Cl)cc12 | 1.96 |
| O=C(COC(=O)c1ccccc1O)Nc1cc([N+](=O)[O-])ccc1Cl | -21.5 |
| COC(=O)C1=C(C)N(Cc2cccnc2)C(=O)/C1=C\c1cccs1 | -89 |
| COc1ccc(OC)c(S(=O)(=O)N2CCN(Cc3ccccc3)CC2)c1 | 2.05 |
| CC(C)C(=O)Nc1ccc(NC(=O)c2ccc([N+](=O)[O-])cc2Cl)cc1 | 5.02 |
| O=C(c1ccc([N+](=O)[O-])cc1)N1CCC(n2nnc3cc(F)ccc32)CC1 | -71.9 |
| Cc1cccc(NC(=O)c2ccc(C)c(S(=O)(=O)N3CCCCC3)c2)n1 | -36.7 |
| Cc1ccc(C)c(S(=O)(=O)NCC(c2ccco2)N2CCc3ccccc3C2)c1 (stereo not drawn) | -9.3 |
| NCCNc1ccc([N+](=O)[O-])c2cccnc12 | 1.29 |
| COc1cccc(-c2nn3c(-c4ccccn4)nnc3s2)c1 | -28 |
| Cc1ccc2[nH]c3c(c2c1)CN(C(=O)CN(C)CC1OCCO1)CC3 | 12.7 |
| CN(CC(=O)Nc1ccc(Cl)cc1)CC(=O)Nc1cc(Cl)ccc1C#N | -38.4 |
| O=C(NCc1ccccc1)C(c1ccc(F)cc1)N(Cc1ccco1)C(=O)c1ccccn1 (stereo not drawn) | -24.4 |
| CCN(CC)C(=O)CSC1=C(C#N)C(c2cccs2)C=C(C)N1 (stereo not drawn) | 14.1 |
| Cc1cc(NC(=O)CSc2nnc(Cn3c(=O)sc4ccccc43)n2-c2ccccc2C)no1 | 2.54 |
| O=C(N/C(=C\c1cccc([N+](=O)[O-])c1)C(=O)N1CCOCC1)c1cccc(Br)c1 | -4.26 |
| O=C(COc1ccccc1)c1cn(Cc2ccccc2)c2ccccc12 | 7.62 |
| COc1ccc(CCC(C)N2CCC(Oc3ccc(C(=O)N4CCCC4)cc3)CC2)cc1 (stereo not drawn) | -65.4 |
| CCN1CCN(c2ccc(S(=O)(=O)N3CCCCC3)cc2NC(=O)c2sccc2C)CC1 | -71.4 |

| Compound | hERG current change (%, negative = inhibition) at 10uM [%] |
| --- | --- |
| Cc1ccc(N2CC(C(=O)N3CCCc4ccccc43)CC2=O)cc1 (stereo not drawn) | -18.8 |
| Cn1c(CN2CCN(S(C)(=O)=O)CC2)nc2cc([N+](=O)[O-])ccc21 | -0.37 |
| CCNc1c(NS(=O)(=O)c2ccc(OC)cc2)c(=O)oc2ccccc12 | -24.3 |
| O=C(C[n+]1ccccc1)N/N=C/c1cccs1.[Cl-] | 12 |
| Cc1ccc(CN2CCN(Cc3cc(=O)c4ccccc4[nH]3)CC2CCO)o1 (stereo not drawn) | -30.8 |
| Cc1ccc(OC(=O)c2ccc(N3CCOCC3)c([N+](=O)[O-])c2)cc1 | -4.31 |
| CCOc1cc(Br)ccc1S(=O)(=O)N1CCC(C(N)=O)CC1 | -5.26 |
| CC1(C)CC(NC(=O)c2ccc3c(c2)OCO3)CC(C)(C)N1 | 4.65 |
| O=C1CC[C@@H](CN(Cc2ccccn2)Cc2nc(Cc3cccc(C(F)(F)F)c3)no2)N1 | -48.4 |
| CN(C)S(=O)(=O)N1CCN(C(=O)c2ccccc2)CC1 | 8.25 |
| Cn1nc(C(F)(F)F)c(-c2cccc(C(F)(F)F)c2)c1NC(=O)c1cccnc1 | -6.76 |
| Cc1cccc(N(C)c2ncnc3onc(-c4ccc(F)cc4)c23)c1C | -8.28 |
| O=C(Nc1ccc(N2CCCC2)cc1)c1ccc(Br)o1 | -20.8 |
| COc1cccc(NC(=O)CN(C)CC(=O)NC(C)c2ccccc2)c1 (stereo not drawn) | -8.48 |
| COc1cccc(NC(=O)CN(C)C(=O)c2cc(C)oc2C)c1 | 6.56 |
| O=C(Nc1ccccn1)c1ccc2c(c1)S(=O)(=O)c1ccccc1C2=O | 6.46 |
| Cc1ccc(-c2nc(CS(=O)CC(=O)N3CCN(c4ccccc4)CC3)c(C)o2)cc1 (stereo not drawn) | -31.3 |
| CCN1CCN(CCC(=O)Nc2cccc(C)c2)CC1.Cl | 0.741 |

Source: paper PMC4336329 (PLoS ONE, 2015)
